# Laboratory results reported in PubChem BioAssay AID463173 (ICCB-Longwood Screening Facility, Harvard Medical School, 2010).
# The whole screen tested about 52,000 compounds, of which about 4,300 (8.3%) were called active. The entries come from a sample that favours actives as a whole. Unmarked numbers belong to inactive results. Rule as the data show it: active = survival mostly below about 52% (no sharp cut-off); inactive = mostly above about 56%.
# Test system: DeltatarO mutant
# Experiment: growth inhibition of S. aureus wild type versus tarO mutant, primary screen, teichoic acid synthesis inhibitors, RN4220, OD600 (AID 463173)
# Details: OD600, 18 h, hits give low values, screened at 18.75 µg/mL (by protocol)
row,Structure (SMILES),survival
1,O=C(CN1C(=O)C(c2ccc(F)cc2)=NC12CCCCCC2)Nc1ccc(F)c(Cl)c1,40% (active)
2,CC(=O)c1cccc(NC(=O)Cn2cc(C(=O)c3cccc(Cl)c3)c(=O)c3ccc(C)nc32)c1,56%
3,COC(=O)c1ccc(Cl)cc1NC(=O)N(Cc1ccc(OC)cc1)C1CCN(C(C)=O)CC1,-5% (active)
4,CC(=O)c1ccc(NC(=O)c2noc3c2CSc2ccccc2-3)cc1,54%
5,Cc1c(C(=O)NCc2ccc(Cl)cc2)oc2ccc3c(c12)C(=O)CC(C)(C)O3,53% (active)
6,CC(C)OCCCNC(=O)c1ccc2c(c1)N(Cc1c(F)cccc1Cl)C(=O)c1ccccc1S2,76%
7,CCOC(=O)c1cc(OC(=O)c2cccc(F)c2)n(-c2ccccc2)n1,61%
8,CCN1CCN(CCCNC(=O)c2ccc3c(c2)sc2nc(-c4ccc(C)cc4)cn23)CC1,26% (active)
9,Cc1cccc(NS(=O)(=O)c2ccc3oc(=O)c4ncn(C)c4c3c2)c1C,109%
10,COc1ccc(-c2nsc(NC(=O)COc3ccc(C)c(C)c3)n2)cc1,65%
11,CCc1nn2c(=O)cc(COC(=O)C(CC)c3ccccc3)nc2s1 (configuration not stated),92%
12,Cc1nc2ccccc2n1CCc1nc2c3ccccc3nc(SCC(=O)Nc3ccc(Br)cc3F)n2n1,98%
13,Cc1cc(C)cc(-n2ccnc2SCC(=O)Nc2nc3ccccc3s2)c1,71%
14,CCOC(=O)C1CCCN(S(=O)(=O)c2ccc(Cl)cc2)C1 (configuration not stated),95%
15,Fc1ccc(-c2nc(Nc3cccc(C(F)(F)F)c3)nc3c2COc2ccccc2-3)cc1,54%
16,CCC(C)NC(=O)CSc1c2c(nc3cc(Cl)ccc13)CCCC2 (configuration not stated),82%
17,CCOC(=O)c1cnc2c(OC)cccc2c1N1CCN(c2ccccc2F)CC1,1% (active)
18,COc1ccc(CNC(=O)C2CCN(c3nc4ccccc4[nH]3)CC2)cc1OC,55%
19,N#Cc1ccc(-c2cccs2)nc1SCc1ccc(Cl)cc1Cl,74%
20,CCOC(=O)Cn1c(=O)n(CC2CCCO2)c2nc(-c3ccc(OCC)cc3)nc(C(N)=O)c21 (configuration not stated),-2% (active)
21,CC1CCN(c2nc3ccc(C(=O)NCc4ccccc4)cc3s2)CC1,77%
22,CCOC(=O)c1ccc(N2C(=O)c3n[nH]c(-c4cccs4)c3C2c2ccc(OC)cc2OC)cc1 (configuration not stated),76%
23,COC(=O)CSc1nc2cc3c(cc2cc1C#N)OCO3,97%

row,Structure (SMILES),survival
1,CCOC(=O)c1cc(NC(=O)c2ccc(C)cc2)c(=O)n2c1oc1ccccc12,52%
2,Cc1ccc(NC(=O)N(Cc2cn(C)c3ccccc23)C2CCCCC2)cc1C,-13% (active)
3,Cc1ccc(-c2noc(CN(C(=O)c3ccc(C(C)(C)C)cc3)C(C)C)n2)cc1,-4% (active)
4,O=C(c1ccccc1)c1ccc2nc(Nc3cc(Cl)ccc3O)c3nncn3c2c1,118%
5,Cc1cc(C)c(NS(=O)(=O)c2ccc(-c3coc(C)n3)cc2)c(C)c1,94%
6,Cc1cc(N2CCC(C)CC2)nc2ccc(NC(=O)Cc3c(F)cccc3Cl)cc12,56%
7,O=C(Cc1ccccc1F)N1CCC(c2nc3c(nnn3Cc3ccc(F)cc3)c(=O)[nH]2)CC1,72%
8,COc1cc2nc(NCC(C)c3ccccc3)n3nc(-c4ccccc4)nc3c2cc1OC (configuration not stated),61%
9,CC(=O)NCCNC(=O)CCCc1nnc2n(CCC(C)C)c(=O)c3sccc3n12,90%
10,CC(C)C(OC(=O)c1cccs1)C(=O)NC1CCCC1 (configuration not stated),96%
11,CC1CCC(NC(=O)c2ccc3c(c2)N(Cc2ccccc2)C(=O)c2ccccc2S3(=O)=O)CC1 (configuration not stated),115%
12,C=CCNC(=O)CSc1ccc(C)cc1,82%
13,Cc1cc(C)nc(N2CCCC(C)C2)n1 (configuration not stated),87%
14,CCOC(=O)c1cc(S(=O)(=O)N2CCN(c3ccc(C(C)=O)cc3)CC2)[nH]n1,126%
15,CC(C)C12CN3CC(C(C)C)(CN(C1)C3c1ccc(Cl)cc1)C2=O (configuration not stated),39% (active)
16,CC(C)c1ccc(NC(=O)CSc2ncnc3c2sc2ccccc23)cc1,70%
17,Cc1c(C)n(Cc2ccccc2)c2ccc(C(=O)N3CCN(c4ccccc4)CC3)cc12,99%
18,O=C(CN1CCN(c2ccc(F)cc2)CC1)N1CCCC1,83%
19,CCC(=O)C1=C(c2ccccc2)N(C(=O)CC)n2c(nnc2-c2ccccc2)S1,-5% (active)
20,Cc1cc(C)cc(-n2cnc3cc(C(=O)NCCc4ccccc4)ccc32)c1,78%
21,O=C(NCc1ccc(Cl)cc1)c1cc2ccccc2o1,61% (active)
22,Cc1cc(C)cc(N2C(=O)CSC23C(=O)N(CC(=O)Nc2ccc(F)cc2F)c2ccccc23)c1 (configuration not stated),99%
23,CCN1CCOC(=O)C1CC(=O)Nc1cc(C)cc(C)c1 (configuration not stated),142%

row,Structure (SMILES),survival
1,COc1ccc(-n2nc3cc(C)c(NC(=O)c4ccc(-c5ccc(Cl)cc5)o4)cc3n2)cc1,45%
2,CCOc1ccccc1NC(=O)c1ccc2c(Cl)c3c(nc2c1)CCCC3,35% (active)
3,O=c1[nH]c(=O)n(C2CCCCC2)c(O)c1C1=Nc2ccccc2SC(c2ccccc2)C1 (configuration not stated),93%
4,COc1cc(C(=O)Oc2c(Sc3ccc(C)cc3)c(C)nn2-c2ccccc2)cc(OC)c1OC,109%
5,CCN(CC)C(=O)CSc1nc2ccccc2c(=O)n1Cc1ccco1,77%
6,CCc1ccc(Cc2cnc(NC(=O)c3ccc4c(c3)CC(c3ccccc3)OC4=O)s2)cc1 (configuration not stated),51%
7,CC(=O)Nc1ccc(NCc2cccs2)cc1,101%
8,Cc1nn(CCCC(=O)Nc2ccccc2C(F)(F)F)c(=O)c2c1sc1ccccc12,74%
9,O=C(Nc1ccc2nc(SCC(=O)N3CCCC3)sc2c1)c1cccc(Br)c1,57%
10,O=C(Nc1sc2c(c1C(=O)NCC1CCCO1)CCC2)c1cc(=O)c2ccccc2o1 (configuration not stated),66%
11,Cc1cc(-c2ccc(S(=O)(=O)NCc3ccccc3Cl)s2)on1,128%
12,COC(=O)c1ccccc1NC(=O)c1nc(S(=O)(=O)Cc2ccccc2F)ncc1Cl,110%
13,COc1cc(Cl)c(C)cc1NC(=O)CCn1cnc2onc(-c3ccc(F)cc3)c2c1=O,77%
14,CCNC(=O)c1cnc2sc(N3CCC(C)CC3)nn2c1=O,74%
15,COc1cc(/C=C(\C#N)C(=O)Nc2ccc(C)cc2)ccc1OCc1cc(=O)n2nc(C)sc2n1,78%
16,O=C(NC1CCCCC1)c1ccc(CSc2nc3cccnc3n2Cc2ccccc2F)cc1,93%
17,Cc1ccc2c(=O)cc(C(=O)Nc3ccc(S(=O)(=O)N4CCC(C)CC4)cc3)oc2c1C,60%
18,COc1ccccc1NC(=O)CCN1CCC(C(N)=O)CC1,193%
19,Cc1ccc(Sc2c(C(=O)NCc3ccccc3C)[nH]c3ccccc23)cc1,77%
20,COc1ccccc1CNC(=O)CCn1c(=O)c2cccn2c2cccnc21,80%
21,COc1ccc(OCC(=O)OCc2cc(=O)n3nc(-c4cccs4)sc3n2)cc1,94%
22,COc1ccc(CCNC(=O)CCn2c(=O)c3ccccc3n(Cc3c(C)cc(C)cc3C)c2=O)cc1OC,89%
23,Cc1nc2nc(SCC(=O)NC3CCCCC3)nn2c(C)c1Cc1ccccc1Cl,25% (active)

row,Structure (SMILES),survival
1,CC(=O)OC1=CN(Cc2ccccc2)S(=O)(=O)c2ccccc21,71%
2,CCC(=O)N1c2ccccc2CC1C(=O)N1CCN(c2cccc(Cl)c2)CC1 (configuration not stated),77%
3,Cc1ccc(OCc2nc3ccccc3n2CCOc2ccc(Cl)cc2)cc1,15% (active)
4,COc1ccc(NC(=O)Cc2coc3cc(C)cc(C)c23)c(OC)c1,60%
5,CC(Oc1ccccc1F)C(=O)NCC1(N2CCOCC2)CCCCC1 (configuration not stated),61%
6,COc1ccc(Cl)cc1NC(=O)c1sc2nc3n(c(=O)c2c1C)CCC3,76%
7,CCn1c2ccccc2c2nnc(SCCN3CCCCC3)nc21,82%
8,CCn1c(C)c(C2N3CC4(C)CN2CC(CC)(C3)C4=O)c2ccccc21 (configuration not stated),108%
9,Cc1ccc(Cl)cc1N1CCN(S(=O)(=O)c2ccc3[nH]c4c(c3c2)CCCC4)CC1,72%
10,COc1ccc(OC)c(-n2c3c(cc(-c4nc(-c5ccc(Cl)cc5)cs4)c2=O)C(=O)CC(C)(C)C3)c1,75%
11,Cc1cccc(NC(=O)C2CCC(CNS(=O)(=O)c3ccc(Br)s3)CC2)c1 (configuration not stated),52% (active)
12,NC(=O)CN1CCN(Cc2ccc3c(c2)OCO3)CC1,76%
13,CCCCCSc1nnc2c(n1)OC(c1ccc(C)s1)N(C(C)=O)c1ccccc1-2 (configuration not stated),45% (active)
14,Cc1cc2[nH]c(=O)c(=O)[nH]c2cc1S(=O)(=O)Nc1ccc(OC(F)(F)F)cc1,67%
15,CCOC(=O)c1ccc(NC2SC(=O)N(Cc3cccc(C(=O)O)c3)C2=O)cc1 (configuration not stated),60%
16,COC(=O)c1ccc(CSc2nc3c([nH]c4ccccc43)c(=O)n2-c2ccc(Cl)cc2)o1,112%
17,O=C(NCc1ccc(F)cc1)c1cc2c(s1)-c1ccccc1SC2,45% (active)
18,COc1cc(NS(=O)(=O)c2cc(Br)cc3c2N(C(=O)C2CC2)CC3)cc(OC)c1,99%
19,Fc1ccc(Cc2cn3cc(-c4ccccc4)nc3s2)cc1,51% (active)
20,CCN(CC)CCN1C(=O)c2ccccc2NC1c1ccccc1F (configuration not stated),106%
21,COc1ccc(CNc2ccc(C)c(C)c2)c(OC)c1OC,93%
22,CCCCNC(=O)CCn1c(=O)c2cccn2c2ccc(F)cc21,41% (active)
23,COc1ccc(NC(=O)CNC(=O)Cn2c(C)cc3ccccc3c2=O)c(OC)c1,62%
